Experiment in all cases: NCI-60 one-dose screen, 48 h (100 = growth as untreated, 0 = no growth, -100 = all killed)
The test system of one assay is NCI-H23 lung. Conditions: 10 µM unless noted.
For a further assay, the system named is NCI-H226 lung. The note with it: 10 µM unless noted.
In a further assay the test system is NCI-H322M lung. The note with it: 10 µM unless noted.
A further assay relates to HOP-62 NSCLC. Conditions: 10 µM unless noted.
In a further assay the test system is NCI-H460 lung. The note with it: 10 µM unless noted.
The subject of the next assay is HOP-92 NSCLC. The note with it: 10 µM unless noted.
In a further assay the test system is NCI-H522 lung. The note with it: 10 µM.
The subject of another assay is 786-0 renal. Conditions: 10 µM unless noted.
For the next assay, the system named is COLO 205 colon. Conditions: 10 µM unless noted.
In the next assay the test system is DU-145 prostate. The note with it: 10 µM unless noted.
The test system of the next assay is K-562 leukemia. The note with it: 10 µM unless noted.
The test system of a further assay is MALME-3M melanoma. Conditions: 10 µM unless noted.
In a further assay the test system is MDA-MB-231 breast. The note with it: 10 µM unless noted.
In another assay the test system is RXF 393 renal. Conditions: 10 µM unless noted.
A further assay relates to SF-268 CNS. Conditions: 10 µM unless noted.
In another assay the test system is SF-295 CNS. Conditions: 10 µM unless noted.
The next assay has as its system SF-539 CNS. Conditions: 10 µM unless noted.
The next assay concerns M14 melanoma. The note with it: 10 µM unless noted.
A further assay deals with UACC-257 melanoma. Conditions: 10 µM unless noted.

Compounds without any hit were thinned out: in the full panel of roughly 83,000, 20% have a hit.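 In brief: 96-well plates, 48 h treatment, single concentration, percent growth endpoint.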 Unmarked numbers belong to inactive results. Activity calls are given as the source filed them. Rule for the calls: active = growth percent below 10; inactive = the rest.

For the molecule `OCCN1CCN(CCCN2c3ccccc3Sc3ccc(C(F)(F)F)cc32)CC1`, the growth in the assay with NCI-H23 lung is 65.5%; with NCI-H226 lung, 82.7%; in the assay with NCI-H322M lung it was 65%; with HOP-62 NSCLC, 45.9%; in the assay with NCI-H460 lung, 6.79% (active); with HOP-92 NSCLC, 6.66% (active). For the same molecule, the growth in the assay on NCI-H522 lung was 19.5%; in the assay on 786-0 renal it was 38.7%; with COLO 205 colon, -81.9% (active); with DU-145 prostate, 58.8%; in the assay on K-562 leukemia, -55.8% (active); in the assay with MALME-3M melanoma, -66.6% (active). Moreover, the growth was 40.8% in the assay with MDA-MB-231 breast; 28.2% in the assay on RXF 393 renal; 41% with SF-268 CNS; -43% (active) in the assay on SF-295 CNS; 33.4% in the assay on SF-539 CNS; -80.9% (active) with M14 melanoma.

Take `C[C@H]1c2cccc(O)c2C(O)=C2C(=O)[C@]3(O)C(O)=C(C(N)=O)C(=O)[C@@H](N(C)C)[C@@H]3[C@@H](O)[C@@H]21`: the growth in the assay on NCI-H23 lung is 41.5%; with NCI-H226 lung it was 69.2%; with NCI-H322M lung, 44.2%; with HOP-62 NSCLC, 51.8%; in the assay with NCI-H460 lung, 35.9%; in the assay on HOP-92 NSCLC, 24.3%. For the same molecule, the growth in the assay on NCI-H522 lung is 45.4%; with 786-0 renal it was 50.7%; in the assay with COLO 205 colon it was 67.8%; in the assay with DU-145 prostate it was 47.7%; in the assay with K-562 leukemia it was 37.9%; in the assay with MALME-3M melanoma, 27.8%. The growth was 74.6% in the assay on MDA-MB-231 breast; 58.3% in the assay on RXF 393 renal; 28.2% with SF-268 CNS; 19.2% in the assay on SF-295 CNS; 25.6% with SF-539 CNS; 57.7% in the assay with UACC-257 melanoma. The growth with M14 melanoma was 32.1%.

As to `CN1CCC[C@@H]1CCO[C@](C)(c1ccccc1)c1ccc(Cl)cc1`, the growth with NCI-H23 lung is 79.9%; with NCI-H226 lung, 75.5%; with NCI-H322M lung, 78.4%; in the assay with HOP-62 NSCLC it was 75.2%; with NCI-H460 lung, 91.3%; in the assay on HOP-92 NSCLC it was 51.6%. Besides, the growth in the assay with NCI-H522 lung is 88%; in the assay on 786-0 renal it was 66.5%; with COLO 205 colon, 20%; in the assay with DU-145 prostate, 91.5%; in the assay on K-562 leukemia, 30.4%; in the assay on MALME-3M melanoma, 71.8%. In addition, the growth is 88.7% in the assay with MDA-MB-231 breast; 38.7% in the assay with RXF 393 renal; 81.8% in the assay on SF-268 CNS; 63.2% with SF-295 CNS; 76.2% in the assay with SF-539 CNS; 23.4% in the assay with UACC-257 melanoma. The growth with M14 melanoma was 15.6%.

In the case of `CC(C)CC1NC(=O)C(CCCN)NC(=O)C(C(C)C)NC(=O)C2CCCN2C(=O)C(Cc2ccccc2)NC(=O)C(CC(C)C)NC(=O)C(CCCN)NC(=O)C(C(C)C)NC(=O)C2CCCN2C(=O)C(Cc2ccccc2)NC1=O` (stereo unspecified), the growth is -75.9% (active) in the assay on NCI-H23 lung; -59.7% (active) in the assay with NCI-H226 lung; -65.5% (active) in the assay on NCI-H322M lung; -86.5% (active) with HOP-62 NSCLC; -73.2% (active) in the assay on NCI-H460 lung; -56.7% (active) with HOP-92 NSCLC. The growth in the assay with NCI-H522 lung was -80.7% (active); in the assay with 786-0 renal it was -85.9% (active); with COLO 205 colon it was -90.2% (active); in the assay on DU-145 prostate, -52.5% (active); in the assay with K-562 leukemia, -53.1% (active); in the assay with MALME-3M melanoma it was -76.3% (active). Also, the growth is -54.4% (active) in the assay with MDA-MB-231 breast; -65.7% (active) in the assay on RXF 393 renal; -85.4% (active) in the assay on SF-268 CNS; -77.4% (active) in the assay on SF-295 CNS; -82.5% (active) in the assay on SF-539 CNS; -72.9% (active) with UACC-257 melanoma. Besides, the growth in the assay with M14 melanoma was -63.8% (active).

For `Oc1c(Cl)cc(Cl)c(Cl)c1Cc1c(O)c(Cl)cc(Cl)c1Cl`, the growth in the assay on NCI-H23 lung was -0.673% (active); in the assay with NCI-H226 lung it was 18%; in the assay with NCI-H322M lung it was -1.98% (active); in the assay with HOP-62 NSCLC, 21.5%; with NCI-H460 lung it was 5.9% (active); in the assay on HOP-92 NSCLC, -21.7% (active). The growth with NCI-H522 lung was -3.33% (active); with 786-0 renal, 12.2%; with COLO 205 colon, 70.3%; with DU-145 prostate, 28.2%; in the assay with K-562 leukemia, 4.84% (active); in the assay with MALME-3M melanoma, -21.1% (active). Also, the growth with MDA-MB-231 breast was -13.5% (active); in the assay with RXF 393 renal, 15.1%; in the assay with SF-268 CNS, 17.5%; with SF-295 CNS, -42.4% (active); with SF-539 CNS, 21.4%; in the assay with UACC-257 melanoma, 9.73% (active). In addition, the growth with M14 melanoma was 16.3%.

Consider `NS(=O)(=O)c1cc(C2(O)NC(=O)c3ccccc32)ccc1Cl` (stereo unspecified), for which the growth with NCI-H23 lung is 106%; with NCI-H226 lung, 97.9%; in the assay with NCI-H322M lung, 89.6%; with HOP-62 NSCLC, 109%; in the assay on NCI-H460 lung it was 111%; with HOP-92 NSCLC it was 104%. Besides, the growth with NCI-H522 lung is 99.5%; in the assay on 786-0 renal it was 102%; in the assay on COLO 205 colon it was 103%; in the assay with DU-145 prostate, 116%; in the assay with K-562 leukemia it was 111%; in the assay on MALME-3M melanoma, 95.4%. Also, the growth is 112% with MDA-MB-231 breast; 109% with RXF 393 renal; 109% in the assay on SF-268 CNS; 103% in the assay on SF-295 CNS; 97.7% in the assay on SF-539 CNS; 112% with UACC-257 melanoma. For the same molecule, in the assay with M14 melanoma, the growth was 104%.

Regarding `CSc1nc(N)c2c(n1)N(C)C=NS2(=O)=O`, the growth in the assay with NCI-H23 lung is 105%; in the assay with NCI-H226 lung, 101%; in the assay on NCI-H322M lung it was 114%; in the assay on HOP-62 NSCLC, 123%; in the assay with NCI-H460 lung it was 115%; in the assay with HOP-92 NSCLC it was 79.1%. Further, the growth with NCI-H522 lung is 105%; in the assay with 786-0 renal, 108%; with COLO 205 colon, 101%; with DU-145 prostate, 122%; with K-562 leukemia, 116%; in the assay on MALME-3M melanoma, 110%. The growth in the assay with MDA-MB-231 breast was 108%; with RXF 393 renal, 116%; with SF-268 CNS, 107%; in the assay on SF-295 CNS, 105%; with SF-539 CNS it was 107%; in the assay with UACC-257 melanoma, 114%. The growth in the assay with M14 melanoma is 106%.

Regarding `CC(C)Sc1nc(Cl)c(C#N)c(-c2ccc(F)cc2)n1`, the growth with NCI-H23 lung was 100%; in the assay with NCI-H226 lung, 103%; with NCI-H322M lung it was 102%; in the assay on HOP-62 NSCLC, 109%; with NCI-H460 lung, 113%; in the assay on HOP-92 NSCLC it was 92.2%. Moreover, the growth was 86.8% in the assay on NCI-H522 lung; 96.4% with 786-0 renal; 115% in the assay on COLO 205 colon; 113% in the assay on DU-145 prostate; 16.2% in the assay on K-562 leukemia; 100% with MALME-3M melanoma. Further, the growth was 111% in the assay with MDA-MB-231 breast; 116% in the assay on RXF 393 renal; 106% with SF-268 CNS; 108% with SF-295 CNS; 96.5% in the assay on SF-539 CNS; 118% in the assay with UACC-257 melanoma. Besides, the growth with M14 melanoma was 94.5%.

Source of the values: PubChem BioAssay (NCI).
